Values joined by “and” are separate entries in the source; they are usually repeats but may differ in a detail not shown here. Identical values can stand only once. The whole screen tested about 640,000 compounds, of which about 9,300 (1.5%) were called active. The sample holds actives, similar compounds and a random draw of the others, so the mix is not that of the screen. Values without a mark were called inactive. No stated cut-off is given here; in the data, active means inhibition above about 32%; inactive means the rest.

This experiment in a line: TEAD-YAP interaction inhibition, primary screen, TEAD-YAP interaction inhibitor project, luminescence, HEK-TIYL cells (AID 1259422).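 Further: 0% = median of test compound wells and 100% = reference inhibitor wells.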 The conditions noted are these: TEAD-Gal4/YAP UAS-luciferase luminescence, at 9.12 µM, stronger effect = higher value.
Take `CC(=O)Nc1ccc2nc(SCC(=O)Nc3ccccc3F)sc2c1`: the inhibition is -58.7%.

As for `Oc1ccc(CCNc2nc(NCCN3CCOCC3)nc3c2ncn3-c2ccsc2)cc1`, the inhibition was 34.3% (active).

In the case of `CC(=O)c1c(C)oc2c1cc(NS(=O)(=O)c1cccc3cccnc13)c1ccccc12`, the inhibition was -0.78%.

As to `CCOc1ccc(NC(=O)/C(C#N)=C\c2ccc(O)cc2)cc1`, the inhibition was -6.14%.

As to `Cc1cc(C(=O)N2CCN(c3cccc(Cl)c3)CC2)ccc1[N+](=O)[O-]`, the inhibition is 3.11%.

Consider `COc1cccc(/C=N/NC(=O)CNc2cccc(C)c2)c1O`, for which the inhibition is 13.4%.

Turning to `Cn1ncc([N+](=O)[O-])c1C(=O)Nc1ccc2nc(NC(=O)C3CCCCC3)sc2c1`, the inhibition was 66.2% (active).

With `Nc1nc(SCC(=O)Nc2ccc(F)c(Cl)c2)n[nH]1`, the inhibition was 4.23%.

As to `O=C(NCCO)c1cccc(-c2cnn3c(N4CCCCC4CCO)ccnc23)c1` (stereo unspecified), the inhibition was -6.65%.

Regarding `COCCNC(=O)/C=C/c1ccc(Br)cc1`, the inhibition is -24.8%.

Consider `CN(C)C(=O)c1cc(CNCCCc2ccccc2)cc(NC(=O)c2ccccn2)c1`, for which the inhibition is -3.43%.

Regarding `COc1cc(C=O)ccc1OS(=O)(=O)c1ccc(Cl)cc1`, the inhibition was -7.3%.

With `O=C1NC2(CCN(C(=O)CCn3ncc4ccccc43)CC2)Nc2ccccc21`, the inhibition is -11.1%.

For the molecule `CC1CCN(c2cc(NCC(=O)O)c3c4c(onc24)-c2ccccc2C3=O)CC1`, the inhibition was 64% (active).

Take `COc1ccc(NC(=O)/C=C\c2cccc3ccccc23)c(OC)c1`: the inhibition was 2.51%.

Take `CC(C)[C@@H](CO)Nc1ccc2ncc(-c3ccc(C#N)cc3)n2n1`: the inhibition was 29.7%.

On to `Cc1ncccc1-c1ncn(-c2ccc(Nc3nccc(-c4cc(F)cc(N5CCOCC5)c4)n3)cc2)n1`, for which the inhibition was -3.6%.

For `O=C(Nc1ccc(S(=O)(=O)Nc2nccs2)cc1)c1cc(Cl)cc(Cl)c1`, the inhibition is 1.26%.

`O=C(OCCN1C(=O)c2cccc3c(N4CCCCC4)ccc(c23)C1=O)c1cc(Cl)cc(Cl)c1`: the inhibition was -2.51%.

As for `COC(=O)CCC(=O)N1CCC(Oc2ccc(C(=O)NCCc3ccccc3)cc2)CC1`, the inhibition is 5.68%.

`COc1cc(NC(=O)c2ccccc2)c(C(=O)O)cc1OC`: the inhibition is 7.96%.

Take `O=c1cnn(C2OC(CO)C(O)C2O)c(=O)[nH]1` (stereo unspecified): the inhibition was 74.7% (active).

Regarding `Cc1sc2ncn(CC(=O)NCCCC(=O)NCCC3=CCCCC3)c(=O)c2c1C`, the inhibition was 6.71%.

Turning to `COc1cccc(/C=N/NC(=O)CC23CC4CC(CC(C4)C2)C3)c1O`, the inhibition is 69.8% (active).

For the molecule `O=C(N/N=C/c1ccc([N+](=O)[O-])o1)c1ccc(Cl)cc1Cl`, the inhibition is 44.6% (active).

With `O=c1oc2ccccc2cc1-c1nnc(Nc2cccc3ccccc23)s1`, the inhibition is -25.6%.

With `Nc1c(C(=O)c2ccc(Cl)cc2)sc2nc3c(cc12)CCCCCC3`, the inhibition was -9.12%.

For the molecule `CC(C)n1cnc2c(NCCCN3CCCC3=O)nc(-c3csc4ccccc34)nc21`, the inhibition is 3.47%.

With `COc1ccc(C2C=C(c3ccc(OC(F)F)cc3)Nc3ncnn32)cc1` (stereo unspecified), the inhibition was -77.6%.

As for `O=C(O)CC1SC(=Nc2ccccc2)NC1=O` (stereo unspecified), the inhibition was 4.55%.

With `Cc1nc2ccc(Cc3ccc4nc(C)oc(=O)c4c3)cc2c(=O)o1`, the inhibition is -1.07%.

Regarding `CCOC(=O)C1=C(C)NC(C)=C(C(=O)OCC)C1c1ccc(C2C(C(=O)OCC)=C(C)NC(C)=C2C(=O)OCC)cc1`, the inhibition was 8.31%.

Regarding `COc1ccc2cc(Br)ccc2c1CC(=O)N(C)C1CCN(C)CC1`, the inhibition was -3.7%.

Consider `CC1=C(C#N)C(c2ccc(Cl)cc2Cl)C2=C(CC(c3ccccc3)CC2=O)N1` (stereo unspecified), for which the inhibition is 11.3%.

`COc1ccc(S(=O)(=O)N2CCc3ccccc3C2)cc1Cl`: the inhibition is 14.1%.

Turning to `COc1ccc(N2CC(CNC(=O)c3cccs3)CC2=O)cc1` (stereo unspecified), the inhibition is 6.17%.

Regarding `CCc1ccc(OCC(=O)NCc2ccncc2)c(Br)c1`, the inhibition is -4.34%.

Turning to `CCN(CC)c1ccc2cc(-c3nnc(Nc4ccccc4F)s3)c(=O)oc2c1`, the inhibition is 2.05%.

As to `CCS(=O)(=O)c1ncc(Cl)c(C(=O)Nc2ccc(OC(F)F)cc2)n1`, the inhibition is -5.89%.

On to `CC1CCCC(NC(=O)C2N(C3CCCC(C)C3C)C(=O)C3C(C(=O)Nc4cccc(Cl)c4)C4C=CC32O4)C1C` (stereo unspecified), for which the inhibition is -7.64%.

Turning to `O=C(C1CC=CCC1)N1CCn2cnnc2C1` (stereo unspecified), the inhibition is 1.34%.

For the molecule `COc1ccccc1Nc1cc(C)nc2ccc(Cl)cc12`, the inhibition is 4.34%.

In the case of `Cn1c(=O)[nH]c(=O)c2c1nc(N(CCO)Cc1ccccc1)n2Cc1ccccc1Cl`, the inhibition is -2.54%.

On to `CN(C)C(=O)c1cc(-c2cn[nH]c2)ccc1NC(=O)OCc1ccccc1`, for which the inhibition was -2.11%.

Consider `O=C(Nc1nc(-c2ccc(F)cc2)cs1)c1ccc([N+](=O)[O-])cc1`, for which the inhibition was 6.37%.

On to `CN(C(=O)c1cc(-c2ccc(O)cc2)on1)c1ccccc1`, for which the inhibition was 60% (active).

Consider `Cc1ccc(NC2=C(Cl)C(=O)OC2OC(=O)c2ccccc2Br)cc1` (stereo unspecified), for which the inhibition was 9.63%.

As for `Nc1nc(Cn2c(-c3nonc3N)nc3ccccc32)nc(N2CCCCC2)n1`, the inhibition was 5.35%.

Turning to `COc1cc2cc(C)c3nnc(SCC(=O)NC(C)(C)C)n3c2cc1OC`, the inhibition was -7.33%.

Turning to `Cc1ccc(NC(=O)CCn2cccc2)c(C)c1`, the inhibition was -10.1%.

On to `COc1ccccc1-c1cc2nc(C)c(CCC(=O)O)c(C)n2n1`, for which the inhibition is 48.5% (active).

On to `CCCN(CCC)S(=O)(=O)c1ccc2[nH]c(=O)ccc2c1`, for which the inhibition is -11.6%.

Turning to `O=C(Cn1cnc2ccccc21)N/N=C/c1ccc(Cl)c(Cl)c1`, the inhibition was 1.91%.

For the molecule `Cn1nccc1Nc1cc(Nc2ccc(N3CCOCC3)cc2)ncn1`, the inhibition was 2.78%.

With `Cc1csc(=Nc2ccccc2)n1C1CCCC1`, the inhibition was -5.23%.

`COCCNC(=O)c1ccc2c(c1)N=C(C)c1cc(C)ccc1S2`: the inhibition was 67.6% (active).

On to `COc1cccc(NC(=O)CSc2nnc(-c3ccc(F)cc3)c(-c3ccc(F)cc3)n2)c1`, for which the inhibition is 16.5%.

Take `Cc1ccc(NC(=O)c2cc(S(=O)(=O)N3CCN(c4cccc(Cl)c4)CC3)ccc2F)cc1F`: the inhibition is -4.95%.

For the molecule `CN1CCN(c2ccc(-c3cc(Nc4ccc(N5CCOCC5)cc4)nc(N)n3)cc2)CC1`, the inhibition is 64.9% (active).

As to `COC(CNc1cc(-c2ccc(F)cc2)nc(-c2ccccn2)n1)OC`, the inhibition was 42.7% (active).

For `CCOC(=O)c1c(-c2ccccc2)csc1NC(=O)CNCC(C)C`, the inhibition is -3.7%.

As for `COc1ccc(C(=O)N/C(=C/c2ccc([N+](=O)[O-])cc2)C(=O)Nc2cc(Cl)cc(Cl)c2)c(Cl)c1`, the inhibition was -19%.

With `Cc1cc(C)nc(/N=C(\N)Nc2ccc(Br)cc2)n1`, the inhibition was 1.37% and -0.43%.

On to `c1ccc(-c2nc(-c3ccncc3)[nH]c2-c2ccccc2)cc1`, for which the inhibition was 6.95%.

For `CC(=O)NC1=NN(C(C)=O)C(C)(c2ccc(Cl)s2)S1` (stereo unspecified), the inhibition was 63.5% (active).

With `c1ccc(N2CCN(c3nc(NCc4nc5ccccc5[nH]4)c4ncn(-c5ccsc5)c4n3)CC2)nc1`, the inhibition is 68% (active).

Turning to `COc1ccc(CCNC(=O)CCn2c(SCc3cccc(Cl)c3)nc3ccccc3c2=O)cc1OC`, the inhibition was -6.64%.

For `COCCOC(=O)C1=C(C)NC2=C(C(=O)CC(c3ccccc3)C2)C1c1cc(OC)ccc1OC` (stereo unspecified), the inhibition was 8.28%.

Regarding `Cc1cc(O)cc2c1C(=O)/C(=C/c1cc3ccccc3o1)O2`, the inhibition was 71.4% (active).

For the molecule `CN1/C(=C/C(=S)C(C)(C)C)Sc2ccccc21`, the inhibition was -12.6%.

Consider `Cc1nn(C)c(C)c1-c1cncc(C(=O)NCc2cccc(C(F)(F)F)c2)c1`, for which the inhibition is -3.32%.

Consider `CCCC(=O)Nc1ccccc1C(=O)O`, for which the inhibition was -0.09%.

As to `O=C(CCCn1c(=S)[nH]c2ccccc2c1=O)NCc1cccc(Cl)c1`, the inhibition is 3.21%.

For `COc1ccccc1C(=O)Nc1nc(-c2ccccc2)c(C)s1`, the inhibition is -3.33%.

In the case of `CCOC(=O)C1CCCCN1Cc1cc(Br)ccc1O` (stereo unspecified), the inhibition was 7.45%.

For the molecule `O=C(O)CCC(=O)N1CCC(c2nc3ccc(Cl)cc3[nH]2)CC1`, the inhibition was 1.09%.

`O=C1NC(=Nc2ccc(F)cc2)S/C1=C\c1cccs1`: the inhibition was 7.85%.

In the case of `O=[N+]([O-])C1CS(=O)(=O)C=C1N(Cc1ccccc1)c1ccccc1` (stereo unspecified), the inhibition was 39.5% (active).

For `O=C(NCCc1ccc(O)cc1)c1csc(Nc2ccc(N3CCOCC3)cc2)n1`, the inhibition was 39.4% (active).

For `Fc1ccc(CNc2ccnc3c(-c4ccsc4)cnn23)cc1`, the inhibition is -14.1%.

For the molecule `Nc1nc(Nc2ccc(N3CCOCC3)cc2)cc(-c2ccc3[nH]ccc3c2)n1`, the inhibition was -4.34%.

With `CC(C)CC(NC(=O)C(Cc1ccccc1)NC(=O)OC(C)(C)C)C(=O)O` (stereo unspecified), the inhibition was 1.85%.

On to `Cc1cccc2nc(CNC(=O)CCCn3nnnc3CN3CCC(C)CC3)cn12`, for which the inhibition is 3.48%.

On to `C=CCn1c(C)cc(C2=NNC(=NCC)SC2)c1C`, for which the inhibition was 99.6% (active).

As to `O=C(NCCc1ccsc1)c1ccccc1Cl`, the inhibition was 46.4% (active).

On to `Cc1ccc(Nc2cc(C(=O)O)c3ccccc3n2)cc1`, for which the inhibition is -9.91%.

Regarding `O=C(Cc1cccc(Cl)c1)NCC1CCC2(CCN(C(=O)C3CC3)CC2)O1` (stereo unspecified), the inhibition was -0.11%.

With `CCOc1cccc2sc(N3CCOCC3)nc12`, the inhibition is -1.73%.

As for `Cc1cc(C(=O)N(Cc2ccccn2)c2nc3ccccc3s2)on1`, the inhibition is 69.7% (active).

`CSc1sc(SC)c(CO)c1CO`: the inhibition is -4.01%.

As to `Brc1cccc(-c2cnc3ccc(NC4CCOCC4)nn23)c1`, the inhibition is 29.9%.

With `CC1CCCC(NC(=O)C(C)n2c(=O)c3cccn3c3cccnc32)C1C` (stereo unspecified), the inhibition is 3.19%.

As to `O=C1CCCN1CCCNc1cc(-c2cccs2)ncn1`, the inhibition is -13.2%.

In the case of `O=C(c1cccc(Cl)c1)N1CCN(c2ccc([N+](=O)[O-])c(N3CCOCC3)c2)CC1`, the inhibition was 13.5%.

With `Cc1c(/C=N\Nc2ccc([N+](=O)[O-])cc2)c2ccccc2n1C`, the inhibition was 12.8%.

In the case of `Fc1ccc(Nc2ncnc3c2cnn3-c2ccccc2)cc1`, the inhibition is -36.2%.

Values taken from PubChem BioAssay AID1259422 (The Scripps Research Institute Molecular Screening Center, 2018).
